Results from ChEMBL document CHEMBL1157539, “Thousands of chemical starting points for antimalarial lead identification” (Nature, 2010).

Tested on: HepG2
Assay: GSK_TCMDC: Percent inhibition of human HepG2 cell line. Test compounds present at 10uM.
Format: functional

| Compound | Inhibition |
| --- | --- |
| Cc1cc(N2CCN(CC3CCN(C)CC3)CC2)nc(Nc2ccc(Br)cc2)n1 | 31% |
| CC(=O)Nc1ccc(CN2CCC(NC(=O)c3ccc(-c4cccc(OC(C)C)c4)s3)CC2)cc1.O=C(O)C(F)(F)F | 14% |
| O=C(NCCc1cccc(Cl)c1Cl)c1ccc(N2CCN(c3ccncc3)CC2)nc1.O=C(O)C(F)(F)F | 38% |
| CCCN(CC1CC1)c1ncc(-c2ccccc2CNCc2ccccc2O)cn1 | 4% |
| CCCCN1CCCC[C@H]1[C@@H](O)c1ccnc2ccc(OCC)cc12 | 6% |
| O=C(Nc1ccc(-c2cccc(-c3nc4cc(C(F)(F)F)ccc4[nH]3)c2)cc1)Nc1ccc(F)c(F)c1F | 58% |
| Cl.O=C(O[C@H]1CN[C@H](C#Cc2cc3c(Nc4ccc(OCc5cccc(F)c5)c(Cl)c4)ncnc3s2)C1)N1CCCC1 | 11% |
| COc1ccc2nccc([C@@H](O)CN3CCC(NCc4nc5ccc(F)cc5[nH]4)CC3)c2c1.O=C(O)C(=O)O | 20% |
| c1cn(-c2ccc(CNc3nccc(Nc4ccc(OCCN5CCOCC5)cc4)n3)cc2)cn1 | 2% |
| COc1ccc(NC(=O)Nc2ccc(-c3ccccc3)cc2)cc1Cn1cnc(N2CCCNCC2)cc1=O.O=C(O)C(F)(F)F | 24% |
| c1csc(-c2nc(N3CCCCC3)ncc2-c2ccsc2)n1 | 0% |
| COc1ccc(-c2nnc(Sc3ccc(C#N)c([N+](=O)[O-])c3)n2CCC(C)C)cc1 | 15% |
| O=C(Nc1cccc(-c2ccc(-c3nc4ccccc4[nH]3)cc2)c1)c1cnn2cccnc12 | 9% |
